Source: PubChem (National Center for Advancing Translational Sciences (NCATS))
Marburg entry inh – Marburg virus entry inhibition; Marburg virus pseudotyped entry inhibition, cell reporter; actives 1.8% (n = 300,000); AID 540276; Potency, µM (top dose mostly 37.8 µM), for the others: at the top dose activity change, negative = inhibition, usual class: inhibitors; calls by dose curve; tested in HEK293 cells; further: potency means the concentration at half of the fitted maximal effect
HCMV inh – human cytomegalovirus inhibition; AID 1259415; actives 4.5% (n = 410,000); activity change, negative = inhibition, % at 57.5 µM; HFF cells, HCMV-luciferase reporter, 72 h; hits give low values; in the data active means activity change below about -60%; inconclusive means no clear call, values can overlap the other calls; inactive means above about -39%
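Two compound doses tested in HFFs infected with HCMV-luciferase, MOI 1 PFU/cell, 72 h at 37C. Lysate luminescence read with OneGlo; data normalized against buffer-only and 10uM Salinomycin inhibitor controls.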
LASV entry inh – inhibitors of Lassa virus binding or cell entry. Lassa virus pseudotype entry inhibition, cell reporter. Potency, µM (series often up to 37.9 µM), for inactives: at the highest dose activity change, negative = inhibition, hits mostly inhibitors. actives 1.2% (n = 300,000). AID 540256; calls by dose curve; tested in HEK293 cells; further: potency means the concentration at half of the fitted maximal effect; nearly all actives have a fitted effect of over 50% in size
FMDV inh – blocks foot and mouth disease virus; Potency, µM (series often up to 57.9 µM), for inactives: at the top dose activity change, negative = inhibition, actives largely listed as inhibitors; AID 1159524; FMDV antiviral cell-based qHTS; actives 1.2% (n = 410,000); calls by dose curve; tested in HEK293T cells; further: read-out not given here; potency means the concentration at half of the fitted maximal effect; nearly all actives have a fitted effect of over 45% in size
HCV inh – HCV inhibition. Huh7.5.1 HCVcc-Cre infection, luciferase reporter, 44 h. Potency, µM (doses to about 41.8 µM), for inactives: top-dose activity change, negative = inhibition, actives largely listed as inhibitors. actives 3.4% (n = 340,000); active means well fitted inhibition curve with a large enough effect; inconclusive means small, poorly fitted or top-dose-only effect, or another doubt; inactive means no such curve, though single readings can be large or run the other way; further: potency means the concentration at half of the fitted maximal effect
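Cells seeded at 1,000/well and cultured 4 h, then compounds added followed by HCVcc-Cre virus (~0.5 moi). After 44 h further culture, luciferase substrate was added, plates held 15 min at room temperature, and luminescence read for 15 sec.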
* = called active by the depositor; ? = inconclusive; · = no result shown; [ ] = dose if it differs, or a comment. Compounds with a hit are over-represented: about 7.9% of the library has one in this group of screens. On the % scale 0 is the no-effect control and ±100 the full control effect.

SMILES	Marburg entry inh	HCMV inh	LASV entry inh	FMDV inh	HCV inh
CCOC(=O)/C=C/[C@@H](CC(C)C)NC(=O)C(F)(F)F	·	-4.0	·	·	·
O=C(Nc1ccccc1)Nc1nnc(CSCc2ccccc2Cl)s1	-2.1%	?	-4.7%	0.0%	25.6%
COc1cccc(CC(=O)OCC(=O)NCCc2ccc(F)cc2)c1	·	-29.0	·	4.2%	9.7%
CN1CCN(C(=O)N2c3ccccc3C=Cc3ccccc32)CC1	10µM*	-2.3	?	22.4%	-1.3%
CCCCc1ccc(NC(=O)c2cnccn2)cc1	7.94µM*	-33.0	11.2µM*	9.8%	-7.4%
CCn1c(CCNC(=O)c2cccs2)nnc1SCC(=O)Nc1cccc(Cl)c1	-27.8%	2.1	6.2%	-10.1%	2.5%
O=C(CCl)N=c1sccn1Cc1cccc2ccccc12	·	-100.0*	·	?	3.55µM*
O=c1oc2cc(Oc3c([N+](=O)[O-])cc(C(F)(F)F)cc3[N+](=O)[O-])ccc2c2c1CCCC2	?	14.8	-0.2%	?	3.16µM*
Cc1cc(C(=O)N/N=C/c2ccc(N(C)C)cc2)c2ccccc2n1	-17.6%[46.1 µM]	2.6	?	?	-21.0%
CCCN1C(=O)C(Cc2nc3ccccc3c(=O)n2CC)c2cc(Br)ccc21 (stereo not drawn)	-24.6%[46.1 µM]	-73.5*	-27.5%[46.1 µM]	-1.3%	·
CC(=O)c1cccc(-c2cnc3ccc(-c4cccc(CO)c4)nn23)c1	·	-95.2*	·	·	·
O=C(OCc1ccccc1)N1CCC2CC1c1cc(/C=C/CCCSc3ncccn3)ccc12 (stereo not drawn)	·	25.9	·	-4.7%	·
Cc1cccc(NC(=O)CN2C(=O)S/C(=C\c3cc(C)n(C)c3C)C2=O)c1	-15.8%	-62.5*	0.4%	-19.0%	?
Cc1ccc(C(=O)NCCSc2ccccc2)cc1S(=O)(=O)Nc1ccccc1	23.1µM*	-9.3	?	-5.6%	?
COc1ccc(NC(=O)CSc2nc(-c3ccco3)cc(C(F)(F)F)n2)cc1Cl	?	-69.0*	?	?	·
CN(Cc1ccccc1)c1nc2nonc2nc1N1CCCC(CN2CCCC2=O)C1 (stereo not drawn)	·	82.5	·	-11.1%	6.5%
NC[C@@H]1CC[C@@H](N)[C@@H](O[C@H]2[C@H](O)[C@@H](O[C@H]3O[C@H](CO)[C@@H](O)[C@H](N)[C@H]3O)[C@H](N)C[C@@H]2N)O1	·	·	·	2.2%	·
COc1ccc(C/C(N)=N/OC(=O)c2ccc(Cl)cc2)cc1	-19.2%[46.1 µM]	?	?	6.6%	-0.7%
CC(C)C[C@@H](CO)NS(=O)(=O)c1c(F)cccc1F	?	4.9	·	-11.0%	3.55µM*
CC(=O)c1c(C)[nH]c(C(=O)OCC(=O)NC(C)c2ccccc2)c1C (stereo not drawn)	·	12.8	·	0.0%	·
CCN(CC)C(C)CN1c2ccccc2Sc2ccccc21 (stereo not drawn)	?	·	-2.3%	28.2µM*	·
COc1ccc(NC(=O)CN(C)C2CCCCC2)c([N+](=O)[O-])c1	?	?	-1.1%	-13.4%	9.4%
C=CCn1c(SCc2csc(-c3ccc(C)cc3)n2)nnc1-c1ccccc1OC	?	-4.9	?	?	?
CN(C)P(=O)(Nc1cccc2ccccc12)Nc1cccc2ccccc12	22.3%	91.8	-3.3%	-9.5%	8.1%
O=C(O)CCCCCN1C(=O)C2CCCCC2C1=O (stereo not drawn)	5.0%	12.7	?	3.98µM*	-3.7%
SMILES	Marburg entry inh	HCMV inh	LASV entry inh	FMDV inh	HCV inh
Cc1cnc(SCc2ccccn2)nc1C1CCCN(C(=O)c2ccc3[nH]c(C)c(C)c3c2)C1 (stereo not drawn)	·	·	·	-15.9%	·
COc1ccc(NC(=O)c2ccc(S(=O)(=O)N(C)c3ccccc3)cc2)cc1S(=O)(=O)N1CCOCC1	·	?	·	15.8µM*	·
O=C(N/N=C/c1cc(Br)ccc1O)c1ccccc1Cl	?	-64.7*	?	0.9%	?
CCS(=O)(=O)N1CCN(c2ccc([N+](=O)[O-])c(N3CCOCC3)c2)CC1	-7.3%	-2.4	9.3%	-2.7%	-9.1%
COc1ccccc1-c1nnc(Sc2nc([N+](=O)[O-])nn2C)o1	?	-74.8*	-27.1%	28.2µM*	10µM*
COc1cc(-c2nnc(COc3ccc4ccccc4c3)o2)cc(OC)c1OC	-7.8%	-107.4*	?	0.0%	-3.8%
CCOc1cc(CN2CCN(c3cccc(C(F)(F)F)c3)CC2)ccc1O	16.4µM*	-20.9	-5.5%	-6.4%	-9.7%
O=C(CSc1nnc2scc(-c3ccc(Cl)cc3)n12)Nc1cccc(C(F)(F)F)c1	?	-17.3	-21.9%[46.1 µM]	0.0%	·
CCn1c(=O)c2cc(C(=O)NCCC(C)C)sc2c2ccccc21	·	55.8	·	9.9%	-8.6%
C[N+](C)(C)CCO	13.8%	·	-4.2%	-7.1%	·
COc1ccc(OCCCC(=O)OC(C)C(=O)Nc2cccc(C(C)=O)c2)cc1 (stereo not drawn)	1.3%	-2.3	1.4%	0.0%	-2.7%
CC(C)(C)c1nnc(N/N=C/c2ccccc2)n(N)c1=O	?	-7.9	-3.6%	-25.0%	11.0%
Cn1c2c(c(=O)n(C)c1=O)C(C(F)(F)F)(C(F)(F)F)N=C(CCC1CCCCC1)N2	11.2µM*	-103.0*	2.59µM*	14.1µM*	?
Cc1cc(OC(C)C(=O)NCc2cccnc2)c2c(C)c(Cc3ccccc3)c(=O)oc2c1 (stereo not drawn)	·	?	·	5.4%	12.6µM*
Cc1cc(C)cc(NS(=O)(=O)c2c(C)nc3scc(C)n3c2=O)c1	?	-5.9	18.4%[46.1 µM]	47.6%	·
c1ccc(N(c2ccccc2)c2nc(N3CCCC3)nc(-n3ccnc3)n2)cc1	?	-66.3*	1.64µM*	?	?
CC1CCCN(c2ncnc3c2nc2n3CCCCC2)C1 (stereo not drawn)	·	14.5	20.1%[46.1 µM]	55.0%	·
CCN(c1ccccc1)S(=O)(=O)c1cc(C(=O)Nc2ccc(F)c(F)c2)ccc1F	?	-90.9*	14.1µM*	11.2µM*	4.47µM*
Cc1cc(C)c2oc(C(=O)Nc3ccc(S(=O)(=O)Nc4nccs4)cc3)cc(=O)c2c1	·	-37.4	·	10.3%	-5.0%
COc1cc(/C=C/c2ccc3cccc(OC)c3n2)c(O)c([N+](=O)[O-])c1	·	-37.3	·	-22.7%	?
COc1ccccc1CC(=O)Nc1ccc2c(c1)OC1(CCCC1)O2	?	16.1	-22.5%[46.1 µM]	35.1%	12.6µM*
CC(NC(=S)Nc1cccc(C(F)(F)F)c1)C(C)(C)C (stereo not drawn)	?	?	10µM*	?	?
COc1ccc(NS(=O)(=O)c2cc(NC(=O)Cc3c(F)cccc3Cl)ccc2OC)cc1	-29.6%	-29.0	?	32.6%	12.6µM*
COc1cccc(CNc2nc(NCC3CC3)nc3ccsc23)c1	·	-71.3*	·	-1.2%	·
COc1ccc(Cl)cc1Nc1cc(C)nc2ccccc12	·	-86.8*	·	?	11.2µM*
Cc1nc2c(-c3ccc(F)cc3)cnn2c(N)c1-c1ccccc1	·	-71.9*	·	15.8µM*	14.1µM*
